The values that follow come from PubChem BioAssay.

SMILES strings stand for the structures. Active and inactive are the calls of the source.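 How the source made its calls, unless noted: active means inhibition above 20% together with a positive visual image hit; inconclusive means visual image hit but inhibition not above 20%; inactive means no visual image hit.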

A short description of assay [1]: inhibitors of TNFa-induced NFkB p65 translocation, primary screen, imaging, HUVEC, MLSMR starter and 10KST1 sets (AID 438).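 Further: compound added about 3h40 before a 20 min TNFalpha stimulation.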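 On inhibition: signal is the nuclear over cytoplasmic p65 intensity ratio per well.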 As to conditions: HUVEC TNFa-induced p65 nuclear translocation; cell count: measured here: nuclei count (cytotoxicity indicator), at 2.08 µM; inhibition: at 2 µM, stronger effect = higher value, 0% TNFa-plus-vehicle, 100% no-TNFa wells.
A short description of assay [2]: reduction of polyQ htt aggregates in cells – imaging, exon1htt(103Q)mCFP cells, high-content imaging, primary screen (AID 483;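 active means visual image review flags a hit and inhibition of aggregation exceeds 20%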;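 further: compound exposure lasted 3 days before fixation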;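 on nuclei count: percent of the per-plate median nuclei count of sample wells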). As to conditions: exon1htt(103Q)mCFP cell line, aggregate imaging, at 2 µM; inhibition of aggregation: stronger effect = higher value; nuclei count: measured here: cell count, toxicity.
A short description of assay [3]: endothelial E-selectin expression blockers – imaging, HUVEC, immunofluorescence, MLSMR starter and 10KST1 sets, primary screen (AID 487;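 active means visually confirmed hit in the image check and inhibition above 20%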;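 on inhibition: signal is fraction of cell area covered by stained E-selectin grains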;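 on nuclei count: 100% = median nuclei count of all wells on the same plate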). The following applies: HUVEC TNFalpha-induced E-selectin immunofluorescence imaging, at 2 µM; inhibition: stronger effect = higher value; nuclei count: measured here: cell number, toxicity.
The target in assay [4] is Voltage-gated potassium channel subunit beta-2 (Rattus norvegicus) (UniProt P62483). Put plainly: inhibitors of rat Kvbeta2 reductase activity – biochemical, NADPH fluorescence, primary screen (AID 622;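 active means fluorescence slope higher than the sample average by over 3 SD, cut at about -0.22 in these data, passing the limit was not always enough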;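 further: slope of raw intensity against log time taken from 70 to 1610 s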). The following applies: recombinant KvBeta, 4-cyanobenzaldehyde reduction, at 10 µM, stronger effect = higher value.
Chain of Voltage-gated potassium channel subunit beta-2 (Rattus norvegicus) (P62483 whole entry, looked up): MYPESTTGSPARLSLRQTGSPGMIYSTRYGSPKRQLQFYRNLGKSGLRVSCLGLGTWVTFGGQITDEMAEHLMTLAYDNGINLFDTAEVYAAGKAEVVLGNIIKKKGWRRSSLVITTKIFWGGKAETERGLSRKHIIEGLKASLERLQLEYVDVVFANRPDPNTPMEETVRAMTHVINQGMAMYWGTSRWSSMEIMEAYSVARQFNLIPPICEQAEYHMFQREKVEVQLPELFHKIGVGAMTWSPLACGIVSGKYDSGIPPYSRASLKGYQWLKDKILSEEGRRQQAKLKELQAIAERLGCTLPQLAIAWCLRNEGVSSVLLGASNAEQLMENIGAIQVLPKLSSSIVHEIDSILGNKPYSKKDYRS
Assay [5] has the same target. Briefly: enhancers of rat Kvbeta2 NADPH turnover – biochemical, NADPH fluorescence, primary screen (AID 623;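 active means NADPH fluorescence slope more negative than the mean of all samples by about 3 SD, 99.7% confidence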;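 further: fluorescence intensity change per second fitted from 20 to 320 s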). The following applies: Recombinant KvBeta, NADPH fluorescence decrease slope, 10 min; at 10 µM; stronger effect = lower value.
The target in assay [6] is Alpha-2C adrenergic receptor (Homo sapiens) (UniProt P18825). Briefly: compounds altering alpha2C-coupled GIRK flux – cell-based, HEK293 alpha2C/GIRK1/2, thallium flux, primary screen (AID 624;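 active means fluorescence slope after compound addition differing from the mean of all screened samples at 99.7% confidence, in either direction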;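 further: slope of fluorescence ratio to pre-addition baseline per second over 15 to 24 s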). The following applies: thallium flux BTC fluorescence, at 10 µM, actives lie on both sides.
Chain of Alpha-2C adrenergic receptor (Homo sapiens) (P18825 whole entry, looked up): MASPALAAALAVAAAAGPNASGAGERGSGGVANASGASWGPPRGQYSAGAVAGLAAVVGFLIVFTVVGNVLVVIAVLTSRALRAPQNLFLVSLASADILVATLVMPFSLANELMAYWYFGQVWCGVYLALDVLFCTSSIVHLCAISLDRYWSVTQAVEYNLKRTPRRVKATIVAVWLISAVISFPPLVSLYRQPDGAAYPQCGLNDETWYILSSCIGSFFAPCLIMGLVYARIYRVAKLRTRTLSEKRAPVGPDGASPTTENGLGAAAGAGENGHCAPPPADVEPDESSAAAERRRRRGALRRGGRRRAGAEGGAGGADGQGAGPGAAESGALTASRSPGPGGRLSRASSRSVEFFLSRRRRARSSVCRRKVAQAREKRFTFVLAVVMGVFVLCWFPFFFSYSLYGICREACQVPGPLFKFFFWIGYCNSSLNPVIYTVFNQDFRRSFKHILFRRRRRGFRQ
Assay [7] can be described thus: blockers of RIG-like receptor reporter activation – cell-based, Sendai virus stimulus, luciferase, 10K MLSCN set, TLR/RLR signaling modifier project, primary screen (AID 602276;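 active means inhibition at or above 50% at 10 µM; inactive means inhibition below 50%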;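 further: firefly luciferase from ISG56 promoter only with Renilla not read in this screen; 0% = Sendai virus plus DMSO and 100% = medium plus DMSO without virus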). The following applies: HEK293 RL24 IRF3 luciferase reporter, at 10 µM, stronger effect = higher value.
The nature of assay [8]: TLR3 IRF3 reporter activation blockers – cell-based, poly I:C stimulus, luciferase, 10K MLSCN set, primary screen (AID 602277;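 active means inhibition of the reporter signal at or above 50%; inactive means inhibition below 50%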). As to conditions: HEK293-TLR3 RL24 IRF3 luciferase reporter, at 10 µM, stronger effect = higher value.

On to `Cc1ccc2c(c1)NC(=O)C(CC(=O)NCCCN1CCN(c3cc(Cl)ccc3C)CC1)O2` (centres undefined), for which, in assay [1], the cell count came to 640. The inhibition in assay [1] is 4.1% (inactive); in assay [3] it was 8.8% (inactive); in assay [7], -15.5% (inactive); in assay [8] it was -8.91% (inactive). Further, the inhibition of aggregation in assay [2] is -19% (inactive). The nuclei count in assay [2] came out at 82.6%; in assay [3], 123%. The fluorescence slope in assay [4] is -0.55 (inactive). For the same compound, in assay [5], the NADPH fluorescence slope was 3.4e-05 (inactive). Moreover, the slope in assay [6] is 0.00483 (inactive).

Take `CC(=O)CCc1ccc(OCCCCn2cncn2)cc1`: in assay [1], the cell count came out at 513. Moreover, the inhibition in assay [1] was 6.8% (inactive); in assay [3], -58.4% (inactive); in assay [7], 1.5% (inactive); in assay [8], -5.67% (inactive). For the same compound, the inhibition of aggregation in assay [2] was 15.6% (inactive). Further, the nuclei count in assay [2] is 92.1%; in assay [3] it was 116%. Further, in assay [4], the fluorescence slope is -0.625 (inactive). For the same compound, in assay [5], the NADPH fluorescence slope is -1.7e-05 (inactive). The slope in assay [6] is 0.00807 (inactive).

`CCOc1cc(NC(=O)c2ccco2)c(OCC)cc1NC(=O)COc1ccccc1C`: the cell count in assay [1] amounted to 388. In addition, the inhibition in assay [1] is 0% (inactive); in assay [3] it was -74.7% (inactive); in assay [7], -1.87% (inactive); in assay [8], -75.9% (inactive). Also, the inhibition of aggregation in assay [2] is -11.9% (inactive). For the same compound, the nuclei count in assay [2] was found to be 107%; in assay [3] it was 129%. In assay [4], the fluorescence slope is -0.00358 (active). Also, the NADPH fluorescence slope in assay [5] was 3.9e-06 (inactive). Also, the slope in assay [6] was 0.00663 (inactive).

Regarding `O=C(c1ccc(Cl)cc1)N1CCCOC1`, in assay [1], the cell count is 784. Besides, the inhibition was -9.7% (inactive) in assay [1], -84.3% (inactive) in assay [3], 10.5% (inactive) in assay [7] and 18.6% (inactive) in assay [8]. In assay [2], the inhibition of aggregation was -49% (inactive). The nuclei count was 99.2% in assay [2] and 111% in assay [3]. Besides, the fluorescence slope in assay [4] is -0.32 (inactive). For the same compound, the NADPH fluorescence slope in assay [5] is -4.9e-05 (inactive). The slope in assay [6] was 0.00521 (inactive).

Regarding `COc1ccc2c(c1)CCc1cc(C(=O)N3CCN(c4ccc(N5CCOCC5)nn4)CC3)sc1-2`, the cell count in assay [1] turned out to be 583. For the same compound, the inhibition is 5.5% (inactive) in assay [1], -61.7% (inactive) in assay [3], 2.81% (inactive) in assay [7] and -42.5% (inactive) in assay [8]. Further, the inhibition of aggregation in assay [2] is -28.1% (inactive). Besides, the nuclei count worked out at 127% in assay [2] and 114% in assay [3]. Further, the fluorescence slope in assay [4] is -0.499 (inactive). Besides, in assay [5], the NADPH fluorescence slope is -1.1e-05 (inactive). In assay [6], the slope is 0.00712 (inactive).

On to `COc1ccc(NC(C)=O)cc1NC(=O)CN1CCN(c2ccccn2)CC1`, for which the cell count in assay [1] stood at 573. In addition, the inhibition in assay [1] was -7% (inactive); in assay [3] it was -35.2% (inactive); in assay [7], -3.99% (inactive); in assay [8] it was 0.164% (inactive). The inhibition of aggregation in assay [2] was -1.2% (inactive). The nuclei count in assay [2] stood at 104%; in assay [3], 74.8%. For the same compound, in assay [4], the fluorescence slope was -0.526 (inactive). The NADPH fluorescence slope in assay [5] was -1.4e-05 (inactive). In assay [6], the slope is 0.00596 (inactive).

With `Cc1cc2ncn(S(=O)(=O)c3ccc(S(=O)(=O)N4CCOCC4)cc3)c2cc1C`, the cell count in assay [1] was 311. Moreover, the inhibition is -3.3% (inactive) in assay [1], -98.8% (inactive) in assay [3], -0.351% (inactive) in assay [7] and 3.91% (inactive) in assay [8]. In addition, the inhibition of aggregation in assay [2] was 0.7% (inactive). Besides, the nuclei count in assay [2] turned out to be 93.4%; in assay [3], 113%. The fluorescence slope in assay [4] is -0.518 (inactive). In assay [5], the NADPH fluorescence slope is 1.7e-05 (inactive). Also, the slope in assay [6] was 0.00432 (inactive).

As to `O=C(NC1CCCCC1)c1nc2c(nnn2Cc2ccccc2Cl)c(=O)[nH]1`, the cell count in assay [1] was found to be 584. Moreover, the inhibition is 8.8% (inactive) in assay [1], 7.2% (inactive) in assay [3], 3.13% (inactive) in assay [7] and 6.18% (inactive) in assay [8]. For the same compound, the inhibition of aggregation in assay [2] is 17.1% (inactive). The values for the nuclei count in assay [2] and in assay [3] were 85.3% and 105%, respectively. Also, the fluorescence slope in assay [4] was -0.525 (inactive). For the same compound, in assay [5], the NADPH fluorescence slope is -2.9e-05 (inactive). Moreover, the slope in assay [6] is 0.0047 (inactive).

As to `O=C(NCC1COc2ccccc2O1)c1ccc(NC(=O)c2ccco2)cc1` (centres undefined), in assay [1], the cell count stood at 752. The inhibition is -3.6% (inactive) in assay [1], -120% (inactive) in assay [3], 7.34% (inactive) in assay [7] and 20% (inactive) in assay [8]. In addition, in assay [2], the inhibition of aggregation is 22.7% (inactive). Moreover, the nuclei count in assay [2] was 106%; in assay [3], 120%. The fluorescence slope in assay [4] is -0.435 (inactive). The NADPH fluorescence slope in assay [5] was -2.6e-05 (inactive). Moreover, the slope in assay [6] was 0.00329 (inactive).

Turning to `Cc1cc(NC(=O)C23CCC(C)(C(=O)O2)C3(C)C)no1` (centres undefined), the cell count in assay [1] amounted to 406. The inhibition was 4% (inactive) in assay [1], -22.3% (inactive) in assay [3], 4.18% (inactive) in assay [7] and 10.3% (inactive) in assay [8]. In assay [2], the inhibition of aggregation is 14.4% (inactive). Besides, the nuclei count amounted to 80.2% in assay [2] and 111% in assay [3]. Further, the fluorescence slope in assay [4] was -0.612 (inactive). Further, in assay [5], the NADPH fluorescence slope is -1.5e-06 (inactive). In addition, the slope in assay [6] is 0.00569 (inactive).

As for `CCCc1cc(Nc2cccc(OC)c2)n2ncnc2n1`, in assay [1], the cell count is 708. Moreover, the inhibition in assay [1] is -9.9% (inactive); in assay [3], -8.3% (inactive); in assay [7], 12.1% (inactive); in assay [8] it was 16.3% (inactive). Also, the inhibition of aggregation in assay [2] is -22.9% (inactive). Further, the nuclei count was found to be 100% in assay [2] and 111% in assay [3]. Moreover, the fluorescence slope in assay [4] was -0.321 (inactive). Besides, in assay [5], the NADPH fluorescence slope was -3e-05 (inactive). The slope in assay [6] was 0.00589 (inactive).

As to `COc1ccc(S(=O)(=O)NCc2ccc3c(c2)OCO3)cc1C(=O)O`, the cell count in assay [1] stood at 379. Also, the inhibition in assay [1] is -4.7% (inactive); in assay [3], -41.3% (inactive); in assay [7], 9.22% (inactive); in assay [8], 20.8% (inactive). Moreover, the inhibition of aggregation in assay [2] was -1.8% (inactive). Moreover, the nuclei count in assay [2] was found to be 120%; in assay [3] it was 107%. The fluorescence slope in assay [4] is -0.324 (inactive). In addition, in assay [5], the NADPH fluorescence slope is -8.9e-06 (inactive). Also, the slope in assay [6] was 0.00676 (inactive).

As to `NC(=O)C1(N2CCCCC2)CCN(C(=O)Nc2ccccc2C(F)(F)F)CC1`, in assay [1], the cell count is 312. Besides, the inhibition is -3.2% (inactive) in assay [1], -133% (inactive) in assay [3], 11.1% (inactive) in assay [7] and 31.2% (inactive) in assay [8]. In addition, the inhibition of aggregation in assay [2] is 14.4% (inactive). Also, the figures for the nuclei count in assay [2] and in assay [3] were 91.9% and 142%, respectively. Besides, the fluorescence slope in assay [4] was -0.445 (inactive). Besides, the NADPH fluorescence slope in assay [5] is 6.2e-06 (inactive). Besides, the slope in assay [6] is 0.00567 (inactive).

Consider `COc1ccc(NC(=O)NCCN2C(=O)C3C4C=CC(C4)C3C2=O)cc1` (centres undefined), for which, in assay [1], the cell count stood at 572. For the same compound, the inhibition in assay [1] was -0.8% (inactive); in assay [3] it was -25.1% (inactive); in assay [7], -29.6% (inactive); in assay [8], -73.3% (inactive). Moreover, the inhibition of aggregation in assay [2] was 0.8% (inactive). The nuclei count came to 75.5% in assay [2] and 110% in assay [3]. Further, the fluorescence slope in assay [4] is -0.54 (inactive). Also, the NADPH fluorescence slope in assay [5] is -3.1e-05 (inactive). For the same compound, the slope in assay [6] is 0.00569 (inactive).
